This note sets out measurements from PubChem BioAssay.

Molecules are shown by their SMILES. Activity calls are given as the source filed them.

A short description of assay [1]: small molecules captured by biotinylated probe aFSTL3 – biochemical, small-molecule microarray, fluorescence 635/667, stem cell growth factor project, primary screen (AID 1064).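 Also: measures binding of the biotinylated anti-FSTL3 antibody to printed compounds.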 The conditions noted are these: higher = more signal.
Assay [2] is described as follows: binders from COS7 lysate, DM2A8 probe, primary screen, torsin A project, cell lysate, small-molecule microarray, fluorescence 635/667 (AID 1065). The following applies: higher = more signal, COS7 lysate expressing mutant human TOR1A.
Assay [3] is described as follows: small molecules captured by biotinylated probe aFGF2 – biochemical, small-molecule microarray, fluorescence 635/667, stem cell growth factor project, primary screen (AID 1067).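 Also: measures binding of biotinylated aFGF2 protein to printed compounds on slides; z-score merges feature fluorescence and signal-to-noise across triplicate slides.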 The conditions noted are these: higher = more signal.
Assay [4] in a line: small molecules captured by biotinylated probe aFGF10 – biochemical, small-molecule microarray, fluorescence 635/667, stem cell growth factor project, primary screen (AID 1071).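 Also: score merges 667 nm spot intensity and signal to noise from triplicate slides.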 The following applies: higher = more signal.
Assay [5] has as its target Neurogenic locus notch homolog protein 2 (Homo sapiens) (UniProt Q04721). Description: small molecules binding Notch2 protein – biochemical, small-molecule microarray, 635 nm fluorescence, stem cell growth factors, primary screen (AID 1073). The following applies: higher = more signal.
Assay [6] deals with Pro-neuregulin-1, membrane-bound isoform (Homo sapiens) (UniProt Q02297). Description: small molecules binding neuregulin-1 protein – biochemical, small-molecule microarray, fluorescence 635/667, psychiatric disease protein project, primary screen (AID 1075).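 Also: score combines 667 nm spot fluorescence with signal to noise.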 The conditions noted are these: NRG1 binding, 635 nm fluorescence, higher = more signal.
Assay [7] concerns Neuregulin-1 EGF-like domain. Kind of assay: small molecules binding NRG1 EGF domain – biochemical, small-molecule microarray, 635 nm fluorescence, primary screen (AID 1081).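 Also: binding of the protein to compounds printed on small-molecule microarray slides.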 The following applies: higher = more signal.
Assay [8] is described as follows: FRG1 expression reporter modulators in myotubes – cell-based, C2C12 myotubes, firefly/Renilla luciferase, luminescence, FRG1 inhibition for FSHD, primary screen (AID 1084). The conditions noted are these: FRG1 promoter luciferase, higher = more signal, called active from +8 up or from −8 down.
Assay [9] can be described thus: small molecules captured by biotinylated probe aFST – biochemical, small-molecule microarray, fluorescence 635/667, stem cell growth factor project, primary screen (AID 1086).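 Also: score merges 667 nm fluorescence with signal-to-noise of each printed compound spot.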 The following applies: higher = more signal.
A short description of assay [10]: binders of probe aHhip on microarray, primary screen, stem cell growth factor project, biochemical, small-molecule microarray, fluorescence 635/667 (AID 1087).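 Also: score merges spot fluorescence at 667nm with spot signal to noise ratio.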 The conditions noted are these: higher = more signal.
In assay [11] the test system is PRMT1 (protein arginine N-methyltransferase 1). Kind of assay: small molecules binding arginine methyltransferase PRMT1 – biochemical, small-molecule microarray, 635 nm fluorescence, primary screen (AID 1088).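 Also: binding of Prmt1 protein to compounds spotted on small-molecule microarray slides.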 The following applies: higher = more signal.
Assay [12] can be described thus: growth effects on S. cerevisiae YJM789 – YJM789 clinical isolate, OD600, 24 h, basal, primary screen (AID 1089).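 Also: growth of clinical yeast isolate S. cerevisiae YJM 789 seeded 1000 cells per well; test concentration not given here.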 The conditions noted are these: higher = more signal, called active from +8 up or from −8 down.
Assay [13] is described as follows: S. pombe growth modifiers, basal conditions – strain 972, OD600, 24 h, no modulator, primary screen (AID 1090).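 Also: basal condition with compound alone and no growth modifier present; test concentration not given here.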 The following applies: S. pombe 972 growth, higher = more signal, called active from +8 up or from −8 down.
Assay [14] in a line: budding yeast growth modifiers under rapamycin – strain BY4716, OD600, 96 h, primary screen (AID 1091). Also: test concentration not given here. The conditions noted are these: S. cerevisiae BY4716 + rapamycin, higher = more signal, called active from +8 up or from −8 down.
Assay [15] addresses Torsin-1A-interacting protein 2 (Homo sapiens) (UniProt Q8NFQ8). Description: small molecules binding lysate-expressed LULL1 – cell lysate, human LULL1 lysate, 635/667 nm fluorescence, primary screen (AID 1092).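 Also: score merges per-feature 667 nm fluorescence with signal-to-noise.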 The following applies: small-molecule microarray, hLULL1 lysate binding, 635 nm fluorescence; higher = more signal.
Assay [16] is described as follows: optical density change of DRC41 E. coli – strain DRC41, OD650, 24 h, E. coli filamentation project, primary screen (AID 1093).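 Also: MC1000 strain lacking acrAB efflux and sulA so SOS filamentation is blocked; test concentration not given here.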 The following applies: E. coli DRC41 growth, higher = more signal, called active from +8 up or from −8 down.
A short description of assay [17]: probe aLefty2 binding to arrayed compounds – biochemical, biotinylated probe, 635/667 nm fluorescence, primary screen (AID 1094).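 Also: score merges spot fluorescence near 667 nm with spot signal-to-noise ratio.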 The following applies: small-molecule microarray, higher = more signal.
The test system of assay [18] is Noggin (protein binding on small-molecule microarray). Description: small molecules binding Noggin protein – biochemical, 635/667 nm fluorescence, primary screen (AID 1095).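 Also: score merges 667 nm feature fluorescence with signal to noise over triplicate slides.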 The following applies: 635 nm fluorescence, higher = more signal.
The target of assay [19] is Neurogenic locus notch homolog protein 3 (Homo sapiens) (UniProt Q9UM47). Kind of assay: small molecules binding NOTCH3 protein – biochemical, 635/667 nm fluorescence, primary screen (AID 1096). The conditions noted are these: small-molecule microarray, 635 nm fluorescence, higher = more signal.
Assay [20] in a line: probe aEGFR binding to arrayed compounds – biochemical, biotinylated probe, 635/667 nm fluorescence, primary screen (AID 1097).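 Also: probe is a biotinylated anti-EGFR antibody binding compounds printed on slides; score combines fluorescence near 667 nm and signal to noise of each spot.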 The following applies: small-molecule microarray, higher = more signal.

Sequence of Neurogenic locus notch homolog protein 3 (Homo sapiens) (Q9UM47 whole entry, looked up): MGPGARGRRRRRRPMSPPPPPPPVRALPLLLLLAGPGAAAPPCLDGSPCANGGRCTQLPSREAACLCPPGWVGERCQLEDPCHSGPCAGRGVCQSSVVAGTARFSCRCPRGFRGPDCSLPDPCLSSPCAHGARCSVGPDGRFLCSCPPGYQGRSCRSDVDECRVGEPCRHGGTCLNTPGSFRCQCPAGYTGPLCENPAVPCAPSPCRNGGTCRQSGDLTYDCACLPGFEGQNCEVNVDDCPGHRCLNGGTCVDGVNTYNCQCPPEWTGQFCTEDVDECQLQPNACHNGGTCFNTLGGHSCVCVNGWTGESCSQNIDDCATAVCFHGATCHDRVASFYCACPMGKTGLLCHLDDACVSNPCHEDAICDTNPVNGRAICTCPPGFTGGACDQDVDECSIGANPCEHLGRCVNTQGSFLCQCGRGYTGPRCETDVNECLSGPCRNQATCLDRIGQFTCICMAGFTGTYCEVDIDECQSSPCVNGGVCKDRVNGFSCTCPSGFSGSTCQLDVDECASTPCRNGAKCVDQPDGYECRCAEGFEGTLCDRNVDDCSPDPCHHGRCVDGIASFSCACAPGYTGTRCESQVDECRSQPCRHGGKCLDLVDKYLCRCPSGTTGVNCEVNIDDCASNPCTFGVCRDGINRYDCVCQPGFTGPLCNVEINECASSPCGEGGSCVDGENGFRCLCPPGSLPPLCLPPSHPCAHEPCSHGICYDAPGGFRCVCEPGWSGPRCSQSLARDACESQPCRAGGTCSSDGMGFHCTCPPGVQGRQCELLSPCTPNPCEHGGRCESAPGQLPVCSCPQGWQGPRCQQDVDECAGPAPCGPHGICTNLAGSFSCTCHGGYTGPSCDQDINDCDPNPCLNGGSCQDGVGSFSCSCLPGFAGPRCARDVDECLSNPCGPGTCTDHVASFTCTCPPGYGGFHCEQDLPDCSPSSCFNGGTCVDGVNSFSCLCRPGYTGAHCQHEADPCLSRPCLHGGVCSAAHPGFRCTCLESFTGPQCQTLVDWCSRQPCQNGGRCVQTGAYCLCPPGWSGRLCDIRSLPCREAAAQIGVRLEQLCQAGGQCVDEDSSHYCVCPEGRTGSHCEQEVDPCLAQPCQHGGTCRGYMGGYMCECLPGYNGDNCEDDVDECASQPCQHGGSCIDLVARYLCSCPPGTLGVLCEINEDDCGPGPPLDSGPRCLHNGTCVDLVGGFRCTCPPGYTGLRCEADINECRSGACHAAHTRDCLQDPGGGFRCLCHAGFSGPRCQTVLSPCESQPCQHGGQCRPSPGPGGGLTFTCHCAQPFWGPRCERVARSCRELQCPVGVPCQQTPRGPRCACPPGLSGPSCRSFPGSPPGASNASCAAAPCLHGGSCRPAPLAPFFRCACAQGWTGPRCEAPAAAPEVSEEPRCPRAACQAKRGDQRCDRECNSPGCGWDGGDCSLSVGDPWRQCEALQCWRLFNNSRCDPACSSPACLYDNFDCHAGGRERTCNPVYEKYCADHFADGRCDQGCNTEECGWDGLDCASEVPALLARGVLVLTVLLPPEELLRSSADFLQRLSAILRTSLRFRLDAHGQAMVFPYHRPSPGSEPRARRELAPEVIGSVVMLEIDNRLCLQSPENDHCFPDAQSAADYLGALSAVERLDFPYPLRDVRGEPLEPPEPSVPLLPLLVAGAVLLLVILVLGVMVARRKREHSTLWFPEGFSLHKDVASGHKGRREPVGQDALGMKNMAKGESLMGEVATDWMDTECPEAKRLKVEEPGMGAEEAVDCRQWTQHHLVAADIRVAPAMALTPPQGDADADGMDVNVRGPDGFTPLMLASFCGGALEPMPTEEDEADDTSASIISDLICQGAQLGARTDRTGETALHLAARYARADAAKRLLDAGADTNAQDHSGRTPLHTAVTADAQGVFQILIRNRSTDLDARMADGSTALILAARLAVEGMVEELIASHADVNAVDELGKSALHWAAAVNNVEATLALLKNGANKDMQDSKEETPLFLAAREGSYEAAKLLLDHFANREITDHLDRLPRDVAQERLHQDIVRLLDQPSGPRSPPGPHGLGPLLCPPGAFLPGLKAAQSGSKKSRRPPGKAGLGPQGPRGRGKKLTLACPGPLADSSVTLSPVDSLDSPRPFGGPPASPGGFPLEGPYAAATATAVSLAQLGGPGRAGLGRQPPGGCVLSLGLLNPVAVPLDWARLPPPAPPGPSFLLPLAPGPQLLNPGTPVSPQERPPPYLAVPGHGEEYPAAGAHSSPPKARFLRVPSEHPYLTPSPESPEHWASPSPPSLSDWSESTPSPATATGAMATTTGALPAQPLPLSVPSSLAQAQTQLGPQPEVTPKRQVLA
Sequence of Pro-neuregulin-1, membrane-bound isoform (Homo sapiens) (Q02297 whole entry, looked up, the tested form may be a part, canonical isoform): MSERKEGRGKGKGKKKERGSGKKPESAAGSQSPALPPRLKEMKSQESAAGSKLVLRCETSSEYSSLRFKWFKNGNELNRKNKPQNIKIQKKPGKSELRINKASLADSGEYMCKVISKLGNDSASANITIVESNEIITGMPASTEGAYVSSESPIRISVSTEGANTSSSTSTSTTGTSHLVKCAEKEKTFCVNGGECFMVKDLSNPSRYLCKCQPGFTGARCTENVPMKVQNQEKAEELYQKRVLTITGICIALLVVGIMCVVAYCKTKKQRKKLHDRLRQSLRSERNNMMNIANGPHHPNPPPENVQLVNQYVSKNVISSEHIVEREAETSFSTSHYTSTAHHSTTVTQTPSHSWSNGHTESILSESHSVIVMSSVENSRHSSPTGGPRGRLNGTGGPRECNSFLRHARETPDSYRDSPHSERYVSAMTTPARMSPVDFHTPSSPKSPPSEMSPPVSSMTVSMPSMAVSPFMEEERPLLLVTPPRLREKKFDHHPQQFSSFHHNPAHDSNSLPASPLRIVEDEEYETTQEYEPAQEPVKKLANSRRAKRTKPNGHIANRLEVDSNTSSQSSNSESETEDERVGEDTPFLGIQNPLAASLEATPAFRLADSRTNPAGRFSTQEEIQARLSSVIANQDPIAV
Sequence of Torsin-1A-interacting protein 2 (Homo sapiens) (Q8NFQ8 whole entry, looked up): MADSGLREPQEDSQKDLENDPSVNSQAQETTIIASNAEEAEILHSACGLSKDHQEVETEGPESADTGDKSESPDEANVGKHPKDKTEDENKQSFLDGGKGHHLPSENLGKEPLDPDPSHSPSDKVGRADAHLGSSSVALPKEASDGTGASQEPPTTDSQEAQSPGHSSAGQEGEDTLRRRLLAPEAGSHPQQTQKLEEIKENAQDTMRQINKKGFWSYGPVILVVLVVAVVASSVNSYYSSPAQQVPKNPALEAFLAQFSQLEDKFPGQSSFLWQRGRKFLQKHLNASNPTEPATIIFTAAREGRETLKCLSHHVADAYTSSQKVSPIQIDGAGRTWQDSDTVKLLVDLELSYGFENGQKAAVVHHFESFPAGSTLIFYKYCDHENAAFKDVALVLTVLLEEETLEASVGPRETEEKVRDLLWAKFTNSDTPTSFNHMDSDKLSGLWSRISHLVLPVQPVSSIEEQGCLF

On to `CC(C)OC(=O)CC(=O)CC(O)c1ccc(C#N)cc1` (stereo not given), for which the composite z-score stood at 0.401 in [1]; 0.435 in assay [2]; 0.0798 in assay [3]; 0.356 in assay [4]; 1.29 in [5]; 0.366 in [6]. The composite z-score amounted to 0.552 in assay [7]; 0.712 in assay [9]; 0.0722 in assay [10]; 0.269 in assay [11]; 1.85 in assay [15]; 0.403 in [17]. Further, the composite z-score is -0.263 in assay [18], 0.14 in [19] and 0.0541 in assay [20]. Moreover, the z-score is -0.711 (inactive) in assay [8]; -2.05 (inactive) in assay [12]; 0.331 (inactive) in [13]; -0.602 (inactive) in [14]; 0.0935 (inactive) in [16].
With `COCCOC(=O)N1C(=O)[C@@]2(c3cc(C#CCNC(N)=O)ccc31)[C@H](C(=O)N1CCc3cc(OC)c(OC)cc3C1)[C@H]1C(=O)O[C@H](c3ccccc3)[C@H](c3ccccc3)N1[C@@H]2c1ccc(OCCO)cc1`, the composite z-score in assay [1] is -0.222; in assay [2], 0.388; in assay [3] it was -0.0293; in assay [4] it was 0.392; in [5], 0.578; in [6], 0.0155. Also, the composite z-score in assay [7] was 0.172; in assay [9], 0.536; in assay [10], 0.12; in assay [11] it was 1.08; in [15] it was 0.277; in assay [17], -0.0163. In addition, the results for the composite z-score in assay [18], in [19] and in [20] were 1.3, 1.13 and -0.0734, respectively. Also, the z-score is 0.363 (inactive) in assay [8]; 0.854 (inactive) in assay [12]; 0.575 (inactive) in assay [13]; 4.41 (inactive) in assay [14]; 0.692 (inactive) in assay [16].
`O=C1O[C@H](c2ccccc2)[C@H](c2ccccc2)N2[C@H]1[C@@H](C(=O)O)[C@]1(C(=O)Nc3ccc(C#CC4=CCCCC4)cc31)[C@H]2c1ccc(OCCO)cc1`: the composite z-score was -0.0152 in assay [1]; 0.651 in [2]; -0.0438 in [3]; 1.09 in assay [4]; 1.44 in [5]; 1.77 in [6]. Further, the composite z-score is 1.34 in assay [7]; 1.03 in assay [9]; -0.0672 in assay [10]; 1.54 in assay [11]; 3.06 in assay [15]; -0.0104 in assay [17]. For the same compound, the composite z-score in [18] was 1.34; in [19], 1.1; in assay [20], -0.0657. The z-score is 0.448 (inactive) in assay [8]; 2.1 (inactive) in [12]; 1.14 (inactive) in [13]; -0.1 (inactive) in assay [14]; -0.413 (inactive) in assay [16].
`CCOC(=O)C[C@H]1[C@H](OC(=O)c2ccc(C(=O)c3ccccc3)cc2)[C@@H](NC(=O)C2CCCCC2)c2cc(OCCCO)ccc2N1C(=O)c1ccccc1`: the composite z-score in assay [1] is -0.379; in [2], -0.248; in assay [3], -0.0478; in assay [4], 0.494; in assay [5] it was 1.02; in [6] it was 0.857. Besides, the composite z-score in [7] is 0.95; in assay [9] it was 0.253; in assay [10], 0.682; in assay [11] it was 1.55; in assay [15], 2.04; in [17], -0.02. For the same compound, the figures for the composite z-score in [18], in assay [19] and in [20] were 0.45, -0.215 and 0.0546, respectively. The z-score in assay [8] was -0.541 (inactive); in assay [12], -0.326 (inactive); in [13] it was 0.358 (inactive); in [14], -0.155 (inactive); in [16] it was -1.15 (inactive).
For the compound `CCCCC(O)C1C=CC2C(=O)N(C3CCCCC3)C(=O)C2N1Nc1ccc(OC)cc1` (stereo not given), the composite z-score in [1] is -0.362; in assay [2], 0.139; in assay [3], -0.0056; in assay [4] it was 0.441; in assay [5] it was 1.45; in assay [6], 1.29. Also, the composite z-score in assay [7] amounted to 1.13; in [9], 0.583; in assay [10], 0.107; in assay [11], 1.19; in [15] it was 2.77; in assay [17], 0.165. Also, the figures for the composite z-score in [18], in assay [19] and in [20] were 0.5, 1.1 and -0.0661, respectively. For the same compound, the z-score in [8] was 0.405 (inactive); in assay [12], 0.595 (inactive); in assay [13], 0.241 (inactive); in [14], 1.15 (inactive); in [16], 0.202 (inactive).
